Out of some 39,000 compounds screened, about 3,300 (8.5%) were called active. This excerpt belongs to a sample that is enriched for actives.

The test has as its system HepG2. The test can be described thus: cytotoxicity call (relative viability < 0.9). The following applies: 10 µM.
With `C[C@H](CO)N1C[C@H](C)[C@H](CN(C)C(=O)NC2CCCCC2)OCCCC[C@H](C)Oc2ccc(NC(=O)Nc3ccc(C(F)(F)F)cc3)cc2C1=O`, the cytotoxicity call was “active”.

As to `O=c1c(O)c(O)cc2cccc(O)c(O)c1-2`, the cytotoxicity call was “active”.

For `C[C@H](CO)N1C[C@H](C)[C@H](CN(C)Cc2ccc(-c3ccccc3)cc2)Oc2c(NC(=O)Nc3ccc4c(c3)OCO4)cccc2C1=O`, the cytotoxicity call is “inactive”.

For `C[C@H](CO)N1C[C@H](C)[C@@H](CN(C)S(C)(=O)=O)Oc2c(NC(=O)CCCCCC(=O)Nc3ccccc3N)cccc2C1=O`, the cytotoxicity call is “inactive”.

As to `CN(C)c1nc2ncnc(N)c2[nH]1`, the cytotoxicity call is “inactive”.

For the molecule `C[C@@H]1CN([C@H](C)CO)C(=O)c2cccc(NS(=O)(=O)c3cn(C)cn3)c2O[C@@H]1CN(C)C(=O)Nc1ccc(F)cc1`, the cytotoxicity call is “inactive”.

Consider `C[C@@H]1CN([C@@H](C)CO)C(=O)Cc2cc(NC(=O)CCCCCC(=O)Nc3ccccc3N)ccc2O[C@@H]1CN(C)Cc1ccccc1`, for which the cytotoxicity call is “inactive”.

As to `O=C(C[C@H]1C[C@H]2c3cc(NC(=O)Cc4ccncc4)ccc3O[C@H]2[C@@H](CO)O1)NCc1ccc2c(c1)OCO2`, the cytotoxicity call was “inactive”.

For `C[C@H](CO)N1C[C@H](C)[C@@H](CN(C)S(C)(=O)=O)Oc2c(NC(=O)NC3CCCCC3)cccc2C1=O`, the cytotoxicity call is “inactive”.

Turning to `C[C@@H]1CN([C@H](C)CO)C(=O)c2cccc(NC(=O)c3ccncc3)c2O[C@@H]1CN(C)S(=O)(=O)c1cn(C)cn1`, the cytotoxicity call was “inactive”.

Turning to `C[C@H]1CN([C@@H](C)CO)C(=O)Cc2cc(NS(=O)(=O)c3cccs3)ccc2O[C@H]1CN(C)Cc1ccncc1`, the cytotoxicity call is “inactive”.

Consider `C[C@H]1CN([C@@H](C)CO)C(=O)Cc2cc(NC(=O)Nc3ccc(F)cc3)ccc2O[C@H]1CN(C)Cc1ccc(C(F)(F)F)cc1`, for which the cytotoxicity call was “active”.

`COc1ccc(NC(=O)Nc2ccc3c(c2)C(=O)N([C@@H](C)CO)C[C@H](C)[C@H](CN(C)Cc2ccc4c(c2)OCO4)OCCCC[C@@H](C)O3)cc1`: the cytotoxicity call is “inactive”.

`CNC(=O)C(=O)Nc1ccc(C)c(F)c1`: the cytotoxicity call is “inactive”.

As for `C[C@@H]1CN([C@@H](C)CO)C(=O)c2cc(NC(=O)Nc3ccc(C(F)(F)F)cc3)ccc2O[C@@H](C)CCCCO[C@H]1CN(C)S(=O)(=O)c1ccc(F)cc1`, the cytotoxicity call was “inactive”.

In the case of `C[C@@H]1CCCCO[C@@H](CN(C)S(=O)(=O)c2ccc(F)cc2)[C@@H](C)CN([C@H](C)CO)C(=O)c2cc(NC(=O)NC3CCCCC3)ccc2O1`, the cytotoxicity call was “inactive”.

In the case of `Cc1ccc(S(=O)(=O)Nc2ccc3c(c2)C(=O)N([C@@H](C)CO)C[C@H](C)[C@@H](CN(C)C(=O)Nc2cccc4ccccc24)OCCCC[C@@H](C)O3)cc1`, the cytotoxicity call is “inactive”.

For the molecule `NC(=O)CSCC(=O)Nc1ccccc1F`, the cytotoxicity call is “inactive”.

`CO[C@@H]1CN(C)C(=O)c2cc(NC(=O)Nc3cccc(Cl)c3)ccc2OC[C@@H](C)N(C(=O)Nc2c(C)noc2C)C[C@@H]1C`: the cytotoxicity call was “inactive”.

Consider `CN(C)CCCNC(=O)C[C@@H]1CC[C@H](NS(=O)(=O)c2ccccc2)[C@H](CO)O1`, for which the cytotoxicity call is “inactive”.

Consider `C[C@H](CO)N1C[C@H](C)[C@H](CN(C)Cc2ccc(-c3ccccc3)cc2)Oc2ccc(NS(=O)(=O)c3ccc(Cl)cc3)cc2C1=O`, for which the cytotoxicity call was “active”.

For `CC(C)C[C@H](NC(=O)CNC(=O)c1cc(Cl)ccc1Cl)B1OC(=O)C[C@](CC(=O)O)(C(=O)O)O1`, the cytotoxicity call was “active”.

As for `C[C@H]1CN([C@@H](C)CO)C(=O)Cc2cc(NC(=O)Nc3cccc4ccccc34)ccc2O[C@H]1CN(C)Cc1ccc2c(c1)OCO2`, the cytotoxicity call was “inactive”.

Regarding `CC(C)(C)c1ccc(C(O)CCCN2CCC(C(O)(c3ccccc3)c3ccccc3)CC2)cc1` (stereo not given), the cytotoxicity call is “active”.

Consider `N=C(N=C(N)N)Nc1cccc(Cl)c1`, for which the cytotoxicity call is “inactive”.

In the case of `CC(C)NC(=O)Nc1ccc2c(c1)CC(=O)N([C@@H](C)CO)C[C@@H](C)[C@H](CN(C)C(=O)Nc1ccc3c(c1)OCO3)O2`, the cytotoxicity call was “inactive”.

For the molecule `C[C@@H]1CCCCO[C@H](CN(C)Cc2ccc(C(F)(F)F)cc2)[C@H](C)CN([C@H](C)CO)C(=O)c2cc(NC(=O)Cc3ccccc3)ccc2O1`, the cytotoxicity call is “active”.

As to `C[C@H](CO)N1C[C@H](C)[C@H](CN(C)C(=O)c2ccccc2F)Oc2ncc(C#Cc3ccncc3)cc2C1=O`, the cytotoxicity call was “inactive”.

Regarding `COc1ccc(NC(=O)N(C)C[C@@H]2OCc3cnnn3CCCC(=O)N([C@H](C)CO)C[C@H]2C)c(OC)c1`, the cytotoxicity call is “inactive”.

Regarding `CO[C@H]1CN(C)C(=O)c2cc(NC(=O)C3CC3)ccc2OC[C@H](C)N(C(=O)CN2CCOCC2)C[C@@H]1C`, the cytotoxicity call was “inactive”.

For `COc1ccc(S(=O)(=O)N(C)C[C@@H]2Oc3ccc(NS(=O)(=O)c4ccc(F)cc4)cc3C(=O)N([C@H](C)CO)C[C@@H]2C)cc1`, the cytotoxicity call was “inactive”.

On to `NC(=O)c1cc(Cl)ccn1`, for which the cytotoxicity call is “inactive”.

Turning to `CN(C)CC(=O)N[C@@H]1CC[C@@H](CCNS(=O)(=O)c2ccccc2)O[C@@H]1CO`, the cytotoxicity call was “active”.

On to `C[C@H]1CN([C@@H](C)CO)C(=O)Cc2cc(NC(=O)Nc3ccc4c(c3)OCO4)ccc2O[C@@H]1CN(C)Cc1ccc(C(F)(F)F)cc1`, for which the cytotoxicity call was “inactive”.

Consider `CC(C)CC#Cc1ccc2c(c1)O[C@H](CN(C)S(=O)(=O)c1cccc(F)c1)[C@H](C)CN([C@@H](C)CO)S2(=O)=O`, for which the cytotoxicity call was “active”.

With `COc1cc2nc(N3CCN(C(=O)C4COc5ccccc5O4)CC3)nc(N)c2cc1OC.CS(=O)(=O)O` (stereo not given), the cytotoxicity call is “inactive”.

With `COc1ccc(C#Cc2ccc3c(c2)O[C@H](CN(C)S(=O)(=O)c2ccccc2F)[C@H](C)CN([C@@H](C)CO)S3(=O)=O)cc1`, the cytotoxicity call is “inactive”.

For `C[C@@H]1CN([C@@H](C)CO)C(=O)c2cc(NC(=O)c3ccncc3)ccc2O[C@@H]1CN(C)Cc1ccncc1`, the cytotoxicity call was “inactive”.

As to `C[C@@H]1CN([C@H](C)CO)C(=O)c2cc(NC(=O)Nc3ccc4c(c3)OCO4)ccc2O[C@@H](C)CCCCO[C@H]1CN(C)S(=O)(=O)c1ccc(Cl)cc1`, the cytotoxicity call is “active”.

Regarding `C[C@H](CO)N1C[C@H](C)[C@H](CN(C)Cc2ccc(Cl)c(Cl)c2)Oc2ccc(NC(=O)Cc3ccccc3)cc2CC1=O`, the cytotoxicity call was “inactive”.

On to `COc1ccc(CN(C)C[C@@H]2OCCCC[C@@H](C)Oc3ccc(NC(=O)NC(C)C)cc3C(=O)N([C@H](C)CO)C[C@@H]2C)cc1`, for which the cytotoxicity call is “inactive”.

As to `C[C@H](O)C#Cc1cnc2c(c1)C(=O)N([C@@H](C)CO)C[C@H](C)[C@H](CN(C)C(=O)Nc1ccc(C(F)(F)F)cc1)O2`, the cytotoxicity call was “inactive”.

Turning to `COc1ccc(COC[C@@]23Oc4ccccc4[C@@H](NC(=S)N2C)[C@H]3CO[Si](C)(C)C(C)(C)C)cc1`, the cytotoxicity call was “active”.

Consider `Cc1cn(-c2cc(NC(=O)c3ccc(C)c(Nc4nccc(-c5cnccn5)n4)c3)cc(C(F)(F)F)c2)cn1`, for which the cytotoxicity call is “inactive”.

As for `CCn1cc(C(=O)O)c(=O)c2cc(F)c(N3CCNC(C)C3)c(F)c21.Cl` (stereo not given), the cytotoxicity call was “inactive”.

As for `COC(=O)c1c(C#N)c(N)nc2c1CCC2`, the cytotoxicity call is “inactive”.

In the case of `Cc1ccccc1/C=C(\C#N)c1nc(-c2ccccc2)cs1`, the cytotoxicity call is “active”.

For `C[C@H]1CCCCO[C@@H](CN(C)Cc2ccc(Cl)c(Cl)c2)[C@@H](C)CN([C@@H](C)CO)C(=O)c2cc(NC(=O)Nc3ccc(C(F)(F)F)cc3)ccc2O1`, the cytotoxicity call was “inactive”.

For `CCO[C@H]1OC(C(=O)N2CCN(Cc3ccc4c(c3)OCO4)CC2)=C[C@@H](C)[C@@H]1CCCOC(=O)NCCCCCC(=O)NO`, the cytotoxicity call is “inactive”.

Take `O=C(C[C@@H]1CC[C@@H]2[C@H](COC[C@H](O)CN2C(=O)Nc2cccc(F)c2)O1)NCCCN1CCOCC1`: the cytotoxicity call was “inactive”.

For `C[C@H](CO)N1C[C@H](C)[C@H](CN(C)C(=O)NC2CCCCC2)Oc2c(NC(=O)C3CC3)cccc2C1=O`, the cytotoxicity call was “inactive”.

For `Cc1ccc(S(=O)(=O)N(C)C[C@@H]2Oc3ccc(NC(=O)NC(C)C)cc3CC(=O)N([C@@H](C)CO)C[C@H]2C)cc1`, the cytotoxicity call is “inactive”.

Consider `C[C@@H]1CN([C@@H](C)CO)C(=O)c2cccc(NC(=O)Nc3ccc(C(F)(F)F)cc3)c2O[C@H]1CN(C)Cc1ccc(Cl)c(Cl)c1`, for which the cytotoxicity call is “active”.

As to `C[C@H](CO)N1C[C@H](C)[C@@H](CN(C)C(=O)Nc2ccc(C(F)(F)F)cc2)Oc2ncc(/C=C/c3ccccc3)cc2C1=O`, the cytotoxicity call is “inactive”.

As to `C[C@H](CO)N1C[C@H](C)[C@@H](CN(C)S(=O)(=O)c2ccc(F)cc2)Oc2c(NC(=O)c3cnccn3)cccc2C1=O`, the cytotoxicity call was “inactive”.

For the molecule `N=C(NO)C(=O)Nc1ccccc1`, the cytotoxicity call is “inactive”.

Turning to `C[C@@H]1CCCCO[C@H](CN(C)Cc2ccc3c(c2)OCO3)[C@H](C)CN([C@H](C)CO)C(=O)c2cc(NC(=O)NC3CCCCC3)ccc2O1`, the cytotoxicity call is “inactive”.

As to `C[C@H](CO)N1C[C@H](C)[C@@H](CN(C)S(=O)(=O)c2cn(C)cn2)Oc2ccc(NC(=O)Cn3cnnn3)cc2CC1=O`, the cytotoxicity call was “inactive”.

Take `C[C@H]1CN([C@@H](C)CO)S(=O)(=O)c2ccc(C#CCN(C)C)cc2O[C@H]1CN(C)C(=O)CN(C)C`: the cytotoxicity call is “inactive”.

For the molecule `O=C(/C=C/c1cccc(-c2cn(-c3cccc(C(=O)N4CCC5(CC4)C(=O)NCN5c4ccccc4)c3)nn2)c1)NO`, the cytotoxicity call is “inactive”.

For the molecule `C#CC1(O)CCC2C3CCc4cc(OC)ccc4C3CCC21C` (stereo not given), the cytotoxicity call is “active”.

For the molecule `Cc1ccc(S(=O)(=O)Nc2ccc3c(c2)C(=O)N([C@H](C)CO)C[C@@H](C)[C@@H](CN(C)Cc2ccc(Oc4ccccc4)cc2)O3)cc1`, the cytotoxicity call was “active”.

With `C[C@@H]1CN([C@H](C)CO)C(=O)c2cccc(NS(=O)(=O)c3ccc(Cl)cc3)c2O[C@H]1CN(C)Cc1ccc(-c2ccccc2)cc1`, the cytotoxicity call was “inactive”.

On to `C[C@@H]1CCCCO[C@H](CN(C)Cc2ccncc2)[C@@H](C)CN([C@H](C)CO)C(=O)c2cc(NC(=O)C3CCCCC3)ccc2O1`, for which the cytotoxicity call was “inactive”.

Take `Cc1cc(C(=O)Nc2cccc3c2O[C@@H](CN(C)C(=O)Nc2ccc4c(c2)OCO4)[C@@H](C)CN([C@@H](C)CO)C3=O)n(C)n1`: the cytotoxicity call is “active”.
